The results in this text go back to PubChem BioAssay (EPA / NIEHS).

“And” between values parts separate entries of the source, which are not always exact repeats. Identical values can stand only once. Inconclusive results are not listed. Where a structure was tested more than once in an assay, its records may differ in their call. The source made the active and inactive calls. How the source made its calls: active means hit-call score of the fitted dose curve at least 0.9, where 1 is the maximum; inconclusive means response in the unintended direction; inactive means score below 0.9.

Chain of human Thyroid hormone Receptor alpha (TRa), THRA (gene 7067) (P10827 whole entry, looked up, the tested form may be a part): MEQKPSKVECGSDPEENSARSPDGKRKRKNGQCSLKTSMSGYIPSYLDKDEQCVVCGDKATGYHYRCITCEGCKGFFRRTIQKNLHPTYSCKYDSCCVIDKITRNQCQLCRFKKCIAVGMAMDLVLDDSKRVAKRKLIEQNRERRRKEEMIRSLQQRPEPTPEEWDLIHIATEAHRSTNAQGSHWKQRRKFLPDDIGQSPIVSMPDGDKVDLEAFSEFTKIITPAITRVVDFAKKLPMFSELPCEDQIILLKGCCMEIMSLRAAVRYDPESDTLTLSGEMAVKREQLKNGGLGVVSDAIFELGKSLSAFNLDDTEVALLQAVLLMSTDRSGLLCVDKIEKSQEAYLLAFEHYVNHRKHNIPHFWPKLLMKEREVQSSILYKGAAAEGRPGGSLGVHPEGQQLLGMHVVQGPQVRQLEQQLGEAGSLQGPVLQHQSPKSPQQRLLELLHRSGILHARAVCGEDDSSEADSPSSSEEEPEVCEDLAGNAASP
Chain of human Thyroid hormone Receptor beta (TRb), THRB (gene 7068) (P10828 whole entry, looked up, the tested form may be a part): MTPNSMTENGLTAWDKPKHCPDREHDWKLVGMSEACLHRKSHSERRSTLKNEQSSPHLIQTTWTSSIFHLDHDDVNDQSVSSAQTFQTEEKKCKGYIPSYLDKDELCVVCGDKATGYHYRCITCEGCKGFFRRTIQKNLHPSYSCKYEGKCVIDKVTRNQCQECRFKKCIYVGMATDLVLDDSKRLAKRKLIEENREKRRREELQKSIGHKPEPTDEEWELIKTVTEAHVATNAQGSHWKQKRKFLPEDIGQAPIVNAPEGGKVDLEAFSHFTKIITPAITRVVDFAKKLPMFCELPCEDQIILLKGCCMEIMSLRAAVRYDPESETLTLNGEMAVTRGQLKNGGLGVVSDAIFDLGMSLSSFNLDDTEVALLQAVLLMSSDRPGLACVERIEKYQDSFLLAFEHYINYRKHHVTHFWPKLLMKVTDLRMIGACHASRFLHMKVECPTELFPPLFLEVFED

The target of one experiment is human Thyroid hormone Receptor alpha (TRa), THRA (gene 7067) (UniProt P10827). Description: ATG_hTRa_XSP2: Attagene TRANS-FACTORIAL Multi-Species (XSP2) HepG2 Assay for human Thyroid hormone Receptor alpha (TRa) (AID 2283838). In outline:
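HepG2 cells transiently transfected with multiplexed GAL4-UAS reporter units and exogenous NR-GAL4 chimeras; 24 h chemical exposure with 3 nM 6-alpha-fluorotestosterone and 1.5 nM norgestrel present. Reporter mRNA measured by RT-PCR, FAM labelling, HpaI digestion, capillary electrophoresis; gain-of-signal versus DMSO.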
Turning to `O=c1c(-c2ccc(O)cc2)coc2cc(O)cc(O)c12`, the compound was called inactive.
Same read-out and setting: the entry for `CC1(C)NC(=O)N(c2ccc([N+](=O)[O-])c(C(F)(F)F)c2)C1=O` is “inactive”.

The target of the next experiment is frog Thyroid hormone Receptor alpha (TRa), thra-a (gene 397942) (UniProt P15204). In words: ATG_frTRa_XSP2: Attagene TRANS-FACTORIAL Multi-Species (XSP2) HepG2 Assay for frog Thyroid hormone Receptor alpha (TRa) (AID 2283839).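 On AC50: AC50 reflects induction of frog TRa-driven reporter mRNA above DMSO baseline.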 In outline: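 HepG2 transiently transfected with multiplexed GAL4-UAS reporters driven by frog TRa-Gal4 chimeras; 24 h chemical exposure. Reporter mRNA quantified by RT-PCR, FAM labelling, HpaI digestion and capillary electrophoresis; gain of signal versus DMSO.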
Chain of frog Thyroid hormone Receptor alpha (TRa), thra-a (gene 397942) (P15204 whole entry, looked up, the tested form may be a part): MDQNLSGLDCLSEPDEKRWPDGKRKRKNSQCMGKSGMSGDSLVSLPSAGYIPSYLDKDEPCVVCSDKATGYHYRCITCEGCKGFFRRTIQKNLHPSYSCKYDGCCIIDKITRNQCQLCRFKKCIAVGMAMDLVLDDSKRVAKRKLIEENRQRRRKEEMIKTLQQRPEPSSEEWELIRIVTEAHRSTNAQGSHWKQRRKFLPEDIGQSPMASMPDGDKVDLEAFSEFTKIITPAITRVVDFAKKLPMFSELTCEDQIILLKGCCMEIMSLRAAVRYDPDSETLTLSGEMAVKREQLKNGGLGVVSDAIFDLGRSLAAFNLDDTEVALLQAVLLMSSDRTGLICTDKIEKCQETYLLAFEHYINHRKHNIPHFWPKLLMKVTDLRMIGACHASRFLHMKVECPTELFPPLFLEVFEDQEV
The AC50 is the midpoint of the concentration-response curve, whichever way the signal moves. In the case of `CC(C)(c1cc(Br)c(O)c(Br)c1)c1cc(Br)c(O)c(Br)c1`, the half-maximal activity concentration (AC50) is 5.76 µM (active).
In the case of `C[C@]12CC[C@@H]3c4ccc(O)cc4CC[C@H]3[C@@H]1CCC2=O`, the compound was classed as inactive.
As to `Cc1c2ccccc2c(C)c2c1ccc1ccccc12`, the outcome was inactive.
Same read-out and setting: the entry for `O=c1c(-c2ccc(O)cc2)coc2cc(O)cc(O)c12` is “inactive”.
Consider `CC1(C)NC(=O)N(c2ccc([N+](=O)[O-])c(C(F)(F)F)c2)C1=O`, for which the half-maximal activity concentration (AC50) is 66.4 µM (active) and the outcome was inactive.
As to `O=C(O)Cc1cc(I)c(Oc2ccc(O)c(I)c2)c(I)c1`, the AC50 is 0.519 nM (active) and 0.826 nM (active).

The target of another experiment is human Thyroid hormone Receptor beta (TRb), THRB (gene 7068) (UniProt P10828). In words: ATG_hTRb_XSP2: Attagene TRANS-FACTORIAL Multi-Species (XSP2) HepG2 Assay for human Thyroid hormone Receptor beta (TRb) (AID 2283840).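 Further: actives raise reporter mRNA so potency reflects agonist-like gain of signal.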 In outline:
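HepG2 transiently transfected with a multi-species panel including a human TRb–Gal4 chimera driving Gal4-UAS reporters; medium contained 3 nM 6-alpha-fluorotestosterone and 1.5 nM norgestrel. 24 h dosing; RT-PCR/capillary electrophoresis readout; positive-direction fit vs DMSO.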
As for `CC(C)(c1cc(Br)c(O)c(Br)c1)c1cc(Br)c(O)c(Br)c1`, the result was inactive.
On to `O=c1c(-c2ccc(O)cc2)coc2cc(O)cc(O)c12`, for which the call was inactive.
On to `CC1(C)NC(=O)N(c2ccc([N+](=O)[O-])c(C(F)(F)F)c2)C1=O`, for which the concentration at half-maximal activity (AC50) is 148 µM (active) and the result was inactive.

In another experiment the test system is Sodium/Iodide Symporter (NIS), SLC5A5 (gene 6528). Description: CPHEA_Stoker_NIS_Inhibition_RAIU: CPHEA's Radioactive Iodide Uptake (RAIU) Assay for Sodium/Iodide Symporter (NIS) Inhibition, Stoker and Laws Labs (AID 2283841). The procedure, abridged:
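Iodide uptake through human NIS is measured in an engineered HEK293T line. Cells take up 125I (329pM final) for 2 hours at room temperature alongside chemicals at 0.001–100uM. Retained radioactivity is counted, and the signal is expressed against DMSO controls.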
On to `CN(C)C(=O)C1(N2CCCCC2)CCN(CC[C@@]2(c3ccc(Cl)c(Cl)c3)CN(C(=O)c3ccccc3)CCO2)CC1`, for which the outcome was inactive.
Consider `CC(C)(c1cc(Br)c(O)c(Br)c1)c1cc(Br)c(O)c(Br)c1`, for which the AC50 was 82.4 µM (active).
On to `NCc1cccc(C2CCN(C(=O)c3ccc(C#Cc4ccccc4F)o3)CC2)c1`, for which the outcome was inactive.
`CN1C(=O)N(c2ccccc2Br)Cc2cnc(Nc3ccc4c(c3)OCC(CO)O4)nc21` (stereo not drawn): the result was inactive.
Still for that read-out and setting: the entry for `CC/C(=C(/CC)c1ccc(O)cc1)c1ccc(O)cc1` is “inactive”.
In the case of `CC(=O)N1CCN(c2ccc(OC[C@H]3CO[C@](Cn4ccnc4)(c4ccc(Cl)cc4Cl)O3)cc2)CC1`, the concentration at half-maximal activity (AC50) is 50 µM (active).
`Clc1cc(Cl)c2c(c1)N=C1CCCCCN1C2`: the result was inactive.
Same read-out and setting: the entry for `CCOC(=O)O[C@H](C)OC(=O)c1ccc2c(c1)cc(C(=O)NC1CCN(C(C)C)CC1)n2Cc1cc(-c2ccc(Cl)s2)on1` is “inactive”; for `O=c1[nH]sc2ccccc12` it is “inactive”; for `O=C1c2ccccc2C(=O)N1CCc1noc(-c2ccc(CN3CCCCCC3)s2)n1` it is “inactive”.
For the compound `Clc1ccccc1C(c1ccccc1)(c1ccccc1)n1ccnc1`, the half-maximal activity concentration (AC50) was 50 µM (active).
Take `CN(C)c1ccc(C(=C2C=CC(=[N+](C)C)C=C2)c2ccc(N(C)C)cc2)cc1`: the AC50 is 17.4 µM (active).
Turning to `CC(C)(C)c1cc(/C=C2\SC(N)=NC2=O)cc(C(C)(C)C)c1O`, the result was inactive.
Regarding `CN(C[C@@H](CC[N+]12CCC(C3CCCCC3)(CC1)CC2)c1ccc(Cl)c(Cl)c1)C(=O)c1cc(C(F)(F)F)cc(C(F)(F)F)c1`, the AC50 is 66.3 µM (active).
Turning to `Cc1c2ccccc2c(C)c2c1ccc1ccccc12`, the result was inactive.
As for `Cc1cc2c(cc1C(F)(F)F)N(C(=O)Nc1ccc(Oc3cccnc3C)nc1)CC2`, the result was inactive.
In the case of `CCN(CC)C(=O)c1cc(S(=O)(=O)Cc2ccccc2)c(N2CCC(c3ccccc3)CC2)cc1N(CC)CCN(C)C`, the outcome was inactive.
On the same count and under the same terms, the entry for `OC12N=C(c3ccccc3)SC1Cc1cc(Cl)ccc12` (stereo not drawn) is “inactive”; for `COc1cc(C(=O)NC2CCN(C)CC2)ccc1Nc1ncc2c(n1)N(C1CCCC1)CC(F)(F)C(=O)N2C` it is “inactive”.
`CCCCCCCCCCCC[N+](C)(C)C`: the result was inactive.
Same read-out and setting: the entry for `O=C(Nc1ccc(Cl)cc1)Nc1ccc(Cl)c(Cl)c1` is “inactive”.
Regarding `CC(C)(C)c1csc(-c2cc3cc(OCc4ccccc4CC(=O)O)ccc3o2)n1`, the half-maximal activity concentration (AC50) is 50 µM (active).
The same measure, in the same setting: the figure for `O=C(O)Cc1cc(I)c(Oc2ccc(O)c(I)c2)c(I)c1` is 88.5 µM (active).
Take `CCCCCCCCOC(=O)c1cc(O)c(O)c(O)c1`: the result was inactive.
As to `NC(=O)c1nc(-c2cccc(-c3cc(F)ccc3OCC(F)(F)C(F)(F)F)c2)n[nH]1`, the AC50 is 50 µM (active).
